# Screens deposited in PubChem BioAssay by several laboratories.
# Only some compounds are listed: those with a hit (about 3.5% of all), similar ones and a draw of the others.
# Platelet DG rel: modulates dense granule release in human platelets; human platelet-rich plasma, SFLLRN dense granule ATP release, luminescence; inhibition, %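 (compounds screened at 7.5 µM in platelet-rich plasma)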; 300,000 compounds, 0.22% hits; AID 1663;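 active = mean replicate score, as percent of positive control, at or above 50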
# TROY NFkB inh: TROY signaling inhibition. Q293 LMP1-TROYcd NF-kB luciferase reporter, 4 h. AID 1347056. 360,000 compounds, 0.98% hits. inhibition, % at 10 µM;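 active = compounds whose plate-normalised and pattern-corrected inhibition of the luciferase reporter signal at the single screening dose is 50% or more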
# HSP90 inh: blocks HSP90-mediated luciferase refolding in reticulocyte lysate. Rabbit reticulocyte lysate, luciferase refolding luminescence, 3 h. inhibition, % at 5.6 µM. 290,000 compounds, 0.91% hits. AID 1789;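 active = inhibition above the screen-wide mean plus 3 SD, computed separately per campaign, cut at about 16% in these data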;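 note: 0% = DMSO wells and 100% = 60 µM geldanamycin wells; inhibitors lower the luminescence because luciferase stays unfolded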
# TWEAK Fn14 block: blocks TWEAK-Fn14 interaction in a reporter cell assay. AID 1159606. TWEAK-stimulated Fn14 reporter cells, luciferase luminescence, 8 h. inhibition, % at 10 µM. 360,000 compounds, 2% hits; in the data active = inhibition above about 50%
# PPC-1+TRAIL kill: PPC-1 cancer cell killing with TRAIL present | PPC-1 cells + TRAIL, ATPLite viability luminescence | cell killing (% activity), % at 4 µM or 5 µM | 220,000 compounds, 0.41% hits | AID 1443;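 active = cell killing above 50% in the first pass at 4 µM, then a duplicate retest at 5 µM averaging 50% or more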;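 note: plate controls were cells with TRAIL plus DMSO for no effect and medium-only wells lacking cells for full effect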
# TRAIL sens C8: caspase-8 TRAIL sensitization; NB7+C8 cells + TRAIL, ATPlite viability luminescence; 360,000 compounds, 1% hits; inhibition (viability loss, TRAIL sensitization), % at 10 µM;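 active = compounds causing at least 50% loss of cell viability in the single-dose screen, relative to plate controls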
# Starred values were filed as active, the others as inactive; ? = inconclusive; / = no result given.
SMILES,Platelet DG rel,TROY NFkB inh,HSP90 inh,TWEAK Fn14 block,PPC-1+TRAIL kill,TRAIL sens C8
O=C(NCc1cccnc1)/C(=C\c1ccc(-c2ccc(Cl)c(Cl)c2)o1)S(=O)(=O)c1ccccc1,2,89*,7,105*,27,93*
CCCc1cc(-c2nc(N)ncc2-c2csc(C)n2)c(O)cc1OC,14,8,-2,15,18,-2
Cc1sc2ncnc(SCC(=O)N3CCC(c4noc5ccc(F)cc45)CC3)c2c1C,-5,22,0,8,-13,0
CC(=O)Nc1ccc(C2=NNC(=Nc3cccc(S(=O)(=O)N(C)C)c3)SC2)cc1,-6,17,4,62*,20,-12
C(=N\Nc1nc2ccccc2[nH]1)/c1c[nH]c2ccccc12,0,-25,-4,51*,-17,-16
CCCCN1C(=O)C(CC(=O)NCCN2CCOCC2)CC(C(=O)N2CCCCCC2)=C1C (stereo not drawn),/,-1,/,-8,/,-4
O=C(NCc1ccccn1)C1CCCN(S(=O)(=O)c2cc(Cl)ccc2Cl)C1 (stereo not drawn),/,-14,/,3,/,56*
O=C(NCC(c1ccco1)N1CCOCC1)c1ccccc1 (stereo not drawn),0,4,/,3,/,6
Cc1ccc(NC(=O)CCN2C(=O)CSC2=O)c(C)c1,1,/,-2,74*,16,-2
CCC1CCCCN1C(=O)c1ccc(OC2CCN(Cc3ccccn3)CC2)cc1 (stereo not drawn),8,6,-1,-1,/,21
Cc1cc(NC(=O)c2ccccc2)nc2c1c(=O)oc1ccccc12,-3,-14,-3,5,3,-2
C#CCSc1nc2sc3c(c2c(=O)n1C)CCC3,0,-22,-1,2,/,9
Cc1nnc(NC(=O)c2nc(S(=O)(=O)Cc3ccccc3C)ncc2Cl)s1,-14,28,1,102*,/,97*
CCCOc1ccc(CSC(CC(=O)O)C(=O)O)cc1 (stereo not drawn),0,-7,1,-8,31,22
COC(=O)c1nn(-c2ccc(OC)cc2)c(=O)cc1O,-3,-5,3,-1,26,-4
Cc1nc(Nc2nc3c(c(=O)[nH]2)CCC3)nc2ccccc12,1,-36,/,69*,/,11
CC(C)(C)c1cc(/C=C2\NC(=O)NC2=O)cc(C(C)(C)C)c1O,-2,3,-3,6,/,-23
CC(=O)NC(NC(=S)Nc1ccc(N=Nc2ccccc2)cc1)C(Cl)(Cl)Cl (stereo not drawn),-1,-19,0,63*,26,1
Cc1ccc(C)c(NC(=S)NC(NC(=O)Cc2cccc3ccccc23)C(Cl)(Cl)Cl)c1 (stereo not drawn),-5,25,-4,33,18,85*
Cc1ccc(S(=O)(=O)/N=C2\C=C(NS(=O)(=O)c3ccccc3)C(=O)c3ccccc32)c(C)c1,/,21,/,-19,/,2
Nc1cccc(-c2nc3cc(S(=O)(=O)c4ccc5oc(-c6cccc(N)c6)nc5c4)ccc3o2)c1,-4,-26,-8,-12,15,42
Clc1cccc(-c2cc3nc4c(c(N5CCN(c6cnccn6)CC5)n3n2)CCCC4)c1,/,26,1,61*,26,-16
Cc1ccccc1N(CC(=O)N1CCN(Cc2ccccc2)CC1)S(C)(=O)=O,/,-14,/,-3,/,7
CCOc1ccccc1NC(=O)c1nc(S(=O)(=O)Cc2cccc(C)c2)ncc1Cl,13,71*,11,79*,/,93*
COc1ccc(NC(=O)/C(Cl)=C(/Cl)S(=O)Cc2ccc(Cl)cc2)cn1 (stereo not drawn),/,90*,2,101*,21,-27
SMILES,Platelet DG rel,TROY NFkB inh,HSP90 inh,TWEAK Fn14 block,PPC-1+TRAIL kill,TRAIL sens C8
CCN(CC)C(=O)C1CCCN(C(=O)c2ccc3nc(-c4cccc(OC)c4)oc3c2)C1 (stereo not drawn),/,-42,/,-6,/,3
CCN1CCN(CCCNC(=O)c2ccc3c(c2)NC(=O)/C(=C\c2cccc(C)c2)S3)CC1,10,-36,-3,-51,/,70*
Nc1c(C(=O)CSc2ncccn2)c(=O)[nH]c(=O)n1C1CC1,/,20,/,19,/,-4
CCc1ccc([C@@H]2CC=C(C(=O)O)[C@H](c3ccc(C(C)(C)C)cc3)N2S(=O)(=O)c2ccc(C)cc2)cc1,/,84*,/,84*,/,-4
COc1ccc(-c2cc(-c3ccccc3)c(C#N)c(S(C)=O)n2)cc1 (stereo not drawn),0,-20,2,12,40,91*
Cc1ccc(NC(=O)COC(=O)c2ccco2)cc1,4,-39,-2,-26,6,-2
CCOC(=O)c1cc([N+](=O)[O-])sc1NC(=O)CC,21,2,-2,99*,0,9
Cn1nnnc1SCc1ccc(C(=O)Nc2nccs2)cc1,-1,-37,-1,-6,12,23
CCOc1cc(/C=N/NC(=O)C(=O)N/N=C/c2ccc(O)c(OCC)c2)ccc1O,2,12,-6,-21,/,-3
CCOC(=O)c1cn(-c2ccc(F)c(F)c2F)c2c(F)c(F)c(F)cc2c1=O,-7,-2,-9,-7,-2,64*
O=C(/C=C/c1cn(-c2ccccc2)nc1-c1cccnc1)N1CCCC1,-2,44,-1,23,28,-7
CCC(C)Nc1nnnc2c1sc1nc3c(cc12)COC(C)(C)C3 (stereo not drawn),-11,-21,1,-35,-14,4
CC1(C)Cc2nc3oc4c(=O)n(CC(=O)Nc5ccccc5)cnc4c3cc2CO1,1,-19,4,-3,23,-13
COc1ccc(N(C(=O)c2cccnc2)S(=O)(=O)c2cc(OC)ccc2OC)cc1,12,3,-4,15,/,9
CCOc1ccc(-c2c(C#N)c(N)nc3c2c(=O)n(C)c(=O)n3C)cc1OC,9,3,1,-2,28,86*
Cc1ccc(C2=NN3C(C2)c2ccccc2OC32C(=O)Nc3ccccc32)cc1 (stereo not drawn),9,-5,-4,7,4,-7
Cc1ccccc1CN(C)C(=O)CNC(=O)c1ccc2ccccc2c1,0,-21,5,-4,/,-6
Cc1occc1C(=O)Nc1cccc(C(=O)O)c1,-3,-27,13,-26,2,4
CC/C=C\[C@H](O)[C@H](O)C1=C(C)C(=O)[C@]2(O1)C(=O)N[C@@](OC)(C(=O)c1ccccc1)C2O (stereo partly drawn),1,46,4,69*,13,-11
Cc1cc(C(=O)Nc2sc3c(c2C#N)CCC(C)C3)no1 (stereo not drawn),2,-52,1,-11,33,55*
O=C(O/N=C1\CCCc2ccccc21)c1cccs1,9,80*,-1,-23,0,-5
N#CC(c1ccc(Cl)cc1)c1ccc2c(C(F)(F)F)cc(C(F)(F)F)nc2n1 (stereo not drawn),6,79*,3,65*,-1,20
N/C(=N\OC(=O)c1ccccc1Cl)c1cccnc1,?,-37,-2,10,29,69*
COc1ccc(N(CC(=O)NCCSC2CCCCC2)S(=O)(=O)c2ccccc2)cc1OC,-6,-7,6,-13,/,-9
CCOC(=O)C1(C)CCCN(C(=O)c2ccc(F)cc2Cl)C1 (stereo not drawn),/,-13,/,16,/,-15
CS(=O)(=O)c1ccccc1-c1nc(-c2ccc(C(F)(F)F)cc2)no1,-5,-36,1,-25,-1,-8
CCN(CC)c1ccc(/C=C/c2ccc3ccc(OC)cc3[n+]2CC)cc1,15,45,1,63*,/,57*
CN(C(=O)c1ccccc1)c1nc2ccccc2s1,2,16,3,41,49,72*
